Among all 5,500 compounds or so, about 2,000 (36%) were called active. About 18% were inconclusive and are not listed. Rule as the data show it: active = normalized growth mostly below about 0.91 (no sharp cut-off); inconclusive = no clear call, values can overlap the other calls; inactive = mostly above about 0.92. The list shows a part of the results.
Assay: chemical genetic growth profiling, strain panel (AID 1159580);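 also: tested at 20 µM; growth read once vehicle control cultures reached saturation at 30 °C; 1 = growth at the plate median or of vehicle wells; lower values mean less growth of the strain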
Conditions: S. cerevisiae deletion strains, growth OD

Measured: normalized growth

N[C@H](CCC(=O)NCS(=O)(=O)O)C(=O)O
inactive: locus YAL013W, strain DEP1, hits give low values 1.01 | locus YAL040C, strain CLN3, hits give low values 0.996 | locus YCL061C, strain MRC1 (second series), hits give low values 1.01 | locus YDR150W, strain NUM1, hits give low values 1 | locus YDR363W, strain ESC2, hits give low values 1.02 | locus YER002W, strain NOP16, hits give low values 1.02 | locus YGR078C, strain PAC10, hits give low values 0.997 | locus YGR229C, strain SMI1, hits give low values 1.03 | locus YMR263W, strain SAP30, hits give low values 1.01 | locus YMR307W, strain GAS1, hits give low values 1 | locus YNL128W, strain TEP1, hits give low values 1 | locus YNL175C, strain NOP13, hits give low values 0.998 | locus YNL197C, strain WHI3, hits give low values 0.997 | locus YNL224C, strain SQS1, hits give low values 0.986 | locus YNL322C, strain KRE1, hits give low values 1.01 | locus YOR083W, strain WHI5 (second series), hits give low values 0.981 | locus YPL055C, strain LGE1, hits give low values 1.02 | locus YPL241C, strain CIN2, hits give low values 1

— PubChem BioAssay AID1159580 (chemical genetic matrix, 2015)
